An excerpt weighted towards active compounds, which were near 6.9% of everything screened.
Cy5 interf NS3h: Cy5 fluorescence quenchers or enhancers, artefact control for HCV NS3 helicase inhibitor project, biochemical, ChemBridge library, Cy5 readout; Cy5-dT15 DNA with NS3h, fluorescence interference; actives lie on both sides; signal over control mean, under 1 quenches; fluorescence interference ratio at 100 µM; hit rate 6% among 16,000;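 active = compound fluorescence over control fluorescence at most 0.8, a quencher, or at least a set upper limit, an enhancer; inactive = ratio between 0.8 and the set upper limit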
HCV NS3h FP: HCV NS3 helicase inhibitors, primary screen, biochemical, fluorescence polarization, ChemBridge library | Hepatitis C virus NS3 helicase | NS3h Cy5-dT15 DNA binding | inhibition, % at 100 µM | hit rate 1.6% among 16,000 | AID 687043, 2013;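 active = inhibition above the average over every tested compound plus 3 SD, cut at about 40% in these data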
Hits are given with their value; - = inactive.

SMILES | Cy5 interf NS3h | HCV NS3h FP
O=C(Nc1nc2ccccc2n1Cc1ccc(Cl)cc1)c1ccccc1 | 0.74 | -
O=C(CSc1nc2ccccc2o1)OCC(=O)c1ccc(F)cc1 | - | -
CC1=C(C(=O)Nc2ccc(Cl)cc2)C(c2cccc([N+](=O)[O-])c2)NC(=S)N1 (stereo not given) | - | -
CC(Sc1nnc(-c2cccnc2)o1)C(=O)c1ccccc1 (stereo not given) | - | -
COc1ccccc1N1C(=O)C(=Cc2cccn2C)C(=O)NC1=S | 0.675 | 43.6
S=C(NC1CCCCC1)NC(c1ccccc1)(c1ccccc1)c1ccccc1 | - | -
COc1ccc(NC(=O)CSc2ccncc2)c([N+](=O)[O-])c1 | 0.64 | -
COc1ccccc1OCC(=O)Nc1ccc(S(N)(=O)=O)cc1 | - | -
Cc1cc(NC(=O)c2ccc(Cl)c([N+](=O)[O-])c2)ccc1Br | - | -
O=C1/C(=C/c2ccccc2[N+](=O)[O-])SC(=S)N1c1cccc(C(F)(F)F)c1 | 0.76 | -
Cc1ccc(N2NC(=O)/C(=C/c3ccc(Cl)cc3)C2=O)cc1 | 0.675 | -
Cc1[nH]nc(Nc2cccc(C(=O)O)c2)c1[N+](=O)[O-] | - | -
Nn1c(Nc2ccccc2)nc2ccccc21 | - | -
CCOC(=O)c1nc2nc(-c3cccs3)cc(C(F)(F)F)n2n1 | 0.753 | -
COc1ccc(NC(=O)c2cnn3c2NC(c2ccco2)CC3C(F)(F)F)c(OC)c1 (stereo not given) | - | -
Cc1ccc(C(=O)Nc2nc3ccccc3n2Cc2ccc(Cl)cc2)cc1 | - | -
CC(=O)N1C(=O)/C(=C2/SC(=Nc3ccc(Br)cc3)NC2=O)c2ccccc21 | 1.2 | -
CCC1CCCCN1C(=O)c1cnn2c(C(F)(F)F)cc(-c3ccc(C)cc3)nc12 (stereo not given) | - | -
O=[N+]([O-])c1ccc(N2CCN(S(=O)(=O)Cc3ccccc3)CC2)c(Cl)c1 | 0.743 | -
Cc1ccc(S(=O)(=O)N(CC(C)C)CC(C)C)cc1 | - | -
O=[N+]([O-])c1ccc(N2CCOCC2)cc1[N+](=O)[O-] | - | -
COc1ccccc1C=C1C(=O)NC(=S)N(c2ccccc2F)C1=O | - | -
CCOc1ccc2nc(SCC(=O)c3ccc(C)cc3C)sc2c1 | 0.76 | -
CC1(C)NN(c2ccccc2)C(=S)N1c1ccccc1 | - | -
Cc1ccc(/C=C/C(=O)Nc2ccccc2Br)o1 | - | -
SMILES | Cy5 interf NS3h | HCV NS3h FP
Cc1nccn1S(=O)(=O)c1ccc(Br)cc1 | - | -
O=C(O)CCCN1C(=O)C(=O)C(=C(O)c2ccc(Cl)cc2)C1c1ccccc1 (stereo not given) | - | -
COc1ccc(/C=C/C(=O)N2CCOCC2)cc1Br | 0.67 | -
CCc1c(C)c(C#N)c2nc3ccccc3n2c1N1CCCCC1 | - | -
O=C(O)/C=C/c1cccc(NS(=O)(=O)c2ccccc2)c1 | - | -
COC(=O)COc1ccc(/C=C2/C(=O)N(c3ccccc3)N=C2C)cc1 | - | -
COc1cc(/C=C2\SC(=S)N(CC(C)C)C2=O)ccc1O | 0.8 | -
COc1ccc(-c2nc(NC(=O)c3ccco3)sc2-c2ccc([N+](=O)[O-])cc2)cc1 | - | -
Cc1ccc(N2CN=C(c3ccccc3)NC2=S)cc1 | 0.753 | -
COc1cccc(C(=O)N2CCN(C3CC4CCC3C4)CC2)c1 (stereo not given) | 0.68 | -
Cc1cc(Nc2cccc(F)c2)n2c(nc3ccccc32)c1C#N | - | -
c1cncc(-c2noc(C3CCCCC3)n2)c1 | - | -
COc1cc(/C=C2/SC(=S)N(CCC(=O)Nc3ccccc3C(=O)O)C2=O)cc(OC)c1OC | - | -
CN(C)CC(O)CN(c1ccccc1)S(=O)(=O)c1ccc([N+](=O)[O-])cc1 (stereo not given) | 0.79 | -
Cc1cccc(C(=O)O/N=C(/N)c2ccncc2)c1 | - | -
Cc1cc(OCC(=O)Nc2ccccc2[N+](=O)[O-])cc(C)c1Cl | 0.732 | -
Cc1c(Br)c([N+](=O)[O-])nn1CC(=O)N1CCc2ccccc2C1 | 0.56 | -
COc1ccccc1/C=C1\SC(=S)N(c2ccc(F)cc2)C1=O | - | -
C/C(=C\C(=O)OCCOC(=O)/C=C(\C)NC1CC(C)(C)NC(C)(C)C1)NC1CC(C)(C)NC(C)(C)C1 | - | -
Cc1cc(NC(=O)c2nn3c(c2Cl)NC(c2ccc(Br)cc2)CC3C(F)(F)F)no1 (stereo not given) | - | -
COc1ccc(N2C(=O)c3ccc(C(=O)Nc4ccccc4I)cc3C2=O)cc1 | - | -
COc1ccc(/C(C)=N\N=C2/NC(=O)C(CC(=O)Nc3cccc([N+](=O)[O-])c3)S2)cc1 (stereo not given) | - | -
Cn1cnnc1Sc1nc2c(c(=O)n(C)c(=O)n2C)n1Cc1ccc(Cl)cc1Cl | - | -
CC(=O)Nc1ccccc1NC(=O)c1ccc(Br)cc1 | 1.22 | -
COc1ccc2c(c1)OCC/C2=N/OC(=O)c1ccc(C)cc1 | - | -
SMILES | Cy5 interf NS3h | HCV NS3h FP
Cc1ccc(N2NC(=O)/C(=C/c3cccc(Br)c3)C2=O)cc1 | 0.79 | -
CC(C)CCNC(=O)C(=O)NCc1ccc(Cl)cc1 | - | -
Cc1cc(/C=C(\C#N)C(=O)Nc2ccccc2)c(C)n1-c1ccc2ccccc2c1 | - | -
COc1ccc(N2C(=O)C=C(Nc3ccccc3)C2=O)cc1 | - | -
CC(C)C(=O)Nc1ccc(N2CCOCC2)cc1 | - | -
COc1ccc(N2C(=O)c3ccccc3NC2c2ccc(OC)cc2OC)cc1 (stereo not given) | - | -
Cc1ccc2[nH]c(O)c(N=Nc3ccc([N+](=O)[O-])cc3)c2c1 | - | -
C=CCOC(=O)C1=C(C)NC(C)=C(C(=O)OCC=C)C1c1ccc(OC)c(OC)c1 | 0.8 | -
O=C(/C=C/c1ccc(-c2ccc(Cl)cc2)o1)c1cccs1 | - | -
CC(=O)CC(=O)Nc1ccc(Cl)c(C(F)(F)F)c1 | 0.68 | -
COCCCNC(=O)CN(c1cccc([N+](=O)[O-])c1)S(=O)(=O)c1ccccc1 | 0.73 | -
Cc1ccccc1NC(=O)CSc1ccccc1 | - | -
Cc1[nH]c2ccccc2c1/C=N\NC(=O)c1cccnc1 | - | -
COc1cc(/C=C2/SC(=S)N(c3ccccc3)C2=O)ccc1OC(=O)c1cccc(C)c1 | 0.67 | -
CCOc1ccc(-c2cc(C)n3nc(C(N)=O)cc3n2)cc1 | 0.63 | -
COc1ccc(/C(N)=N\OC(=O)COc2ccc3ccccc3c2)cc1 | - | -
O=C(CN(c1ccccc1)S(=O)(=O)c1ccccc1[N+](=O)[O-])Nc1cccc(Cl)c1 | - | -
COc1ccc(N(CC(O)CN(Cc2ccccc2)Cc2ccccc2)S(=O)(=O)c2ccc(C)cc2)cc1 (stereo not given) | - | -
COc1cc(/C=C/C(=O)c2c(-c3ccccc3)c3cc(Br)ccc3[nH]c2=O)cc(OC)c1OC | - | -
CC(=O)N1c2ccccc2CC(N2CCCCC2)c2ccccc21 (stereo not given) | 0.76 | -
CCCN(CCC)C(=O)c1c(NC(=O)c2ccccc2Cl)sc2c1CCCC2 | - | -
Cc1ccc(-c2cc(C(F)(F)F)n3ncc(C(=O)N(C)Cc4ccccc4)c3n2)cc1 | 0.615 | -
CC(=O)Oc1ccc(-c2cccc(C(=O)NC(CO)C(O)c3ccc([N+](=O)[O-])cc3)c2)cc1 (stereo not given) | - | -
CCOc1ccc(-c2cc(C)n3nc(C(=O)Nc4ccc(C(C)=O)cc4)cc3n2)cc1 | 0.67 | -
O=C(CSc1cc(Cl)ccc1Cl)Nc1cccc(Br)c1 | - | -
COc1ccc(C2C(=C(O)c3ccc(Cl)cc3)C(=O)C(=O)N2CCCC(=O)O)cc1 (stereo not given) | 0.15 | -
